Compound activity from PubChem.
The list is not random: actives were taken first. Their share in the collection is about 2.8%.
PP5 inh: blocks human protein phosphatase 5 activity; P53041; purified PP5c, OMFP substrate fluorescence; inhibition, % at 6.7 µM; 320,000 tested, 0.18% active;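 active = inhibition above the campaign's mean inhibition across all tested compounds plus 3 SD, cut at about 9.5% in these data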;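 also: 0% = DMSO only and 100% = 100 µM cantharidin control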
Target sequence (P53041 whole entry, looked up): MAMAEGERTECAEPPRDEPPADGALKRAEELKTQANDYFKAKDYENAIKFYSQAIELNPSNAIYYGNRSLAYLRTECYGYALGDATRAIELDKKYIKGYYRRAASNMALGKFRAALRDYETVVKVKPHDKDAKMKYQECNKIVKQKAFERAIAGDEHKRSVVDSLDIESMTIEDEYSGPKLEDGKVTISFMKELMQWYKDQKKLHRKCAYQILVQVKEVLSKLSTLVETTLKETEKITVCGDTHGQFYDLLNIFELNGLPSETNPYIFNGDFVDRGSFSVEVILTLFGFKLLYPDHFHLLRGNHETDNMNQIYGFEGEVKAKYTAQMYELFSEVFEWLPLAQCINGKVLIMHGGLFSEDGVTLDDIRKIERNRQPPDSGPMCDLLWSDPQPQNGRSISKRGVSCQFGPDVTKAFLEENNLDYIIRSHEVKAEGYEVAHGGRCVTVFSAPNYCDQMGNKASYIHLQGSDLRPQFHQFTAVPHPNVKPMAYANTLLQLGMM
IDE act: activators of human insulin-degrading enzyme in cells; HEK cells, FAbeta-B cleavage, fluorescence polarization; 0% vehicle, 100% cell-free pure enzyme wells; activation, % at 5.96 µM; 340,000 tested, 0.073% active;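 active = activation above the mean of all tested compounds plus 3 SD, set per screening campaign, cut at about 17% in these data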
PP1 counter: PP1-alpha (human) inhibition in PP5 counter-screen | inhibition, % at 6.7 µM | P62136 | 320,000 tested, 0.9% active | purified PP1alpha, OMFP fluorescence | AID 2235;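 active = inhibition above the mean inhibition of all tested compounds plus 3 SD, computed separately for each screening campaign, cut at about 15% in these data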
SKKanGAS inh: SKKanGAS growth inhibition; S. pyogenes SKKanGAS, kanamycin growth, BacTiter-Glo, 6 h; inhibition, % at 7.5 µM; 300,000 tested, 1.3% active; AID 1662;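 active = mean replicate score, as percent of positive control median, at least 50; inconclusive = mean below 50 but one replicate at or above 50; inactive = mean and every replicate below 50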;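 also: strain carries kanamycin resistance gene driven by streptokinase promoter and grows in 40 µg/ml kanamycin; loss of luminescence reflects streptokinase promoter inhibition or plain growth inhibition; 0% = median of DMSO wells and 100% = positive control at its reference dose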
IDE inh: inhibitors of human insulin-degrading enzyme in cells | P14735 | HEK cells, FAbetaB cleavage, fluorescence polarization | inhibition, % at 5.59 µM | 320,000 tested, 0.41% active;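 active = percent inhibition above the average of all tested compounds plus 3 SD, set per screening campaign, cut at about 16% in these data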;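 also: IDE supplied by intact live HEK cells; FP after avidin binding of uncleaved biotin substrate so inhibition keeps polarization high; 0% = DMSO wells and 100% = 60 µM reference IDE inhibitor Ii1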
Exocytosis inh: blocks lytic granule exocytosis; TALL-104 LAMP-1 surface exposure, flow cytometry; cells stimulated with thapsigargin and PMA; inhibition, % at 10 µM; 360,000 tested, 0.66% active;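 active = inhibition above about 55%, limit read from the data; inconclusive = no clear call, values can overlap the other calls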
An asterisk follows results filed as active; ? = inconclusive; . = no result shown.

SMILES	PP5 inh	IDE act	PP1 counter	SKKanGAS inh	IDE inh	Exocytosis inh
COCCNC(=O)C(OC(=O)c1ccco1)c1ccccc1F (centres undefined)	-2	2	-2	6	1	-4
CCOc1ccc(-n2c(C)cc(/C=C3/C(=N)N4C(=NC3=O)SN=C4S(C)(=O)=O)c2C)cc1	3	3	-5	84*	0	-1
CN=C1S/C(=C\c2ccc(N3CCOCC3)c(F)c2)C(=O)N1C	2	1	2	61*	8	0
Nc1ccc2nc(C3CCCCC3)[nH]c2c1	4	-2	2	5	8	21
COc1ccc(OCC(O)Cn2cnc(-c3ccc(Br)cc3)c2)cc1 (centres undefined)	3	-6	2	-1	1	-1
COc1ccc(S(=O)(=O)/N=C2\C=C(Nc3ccc(O)cc3)C(=O)c3ccccc32)cc1	7	5	3	103*	-8	68*
CCOc1cc2c(cc1O)C(=NOC)CC1C2CCC2(C)C(O)CCC12 (centres undefined)	.	-1	.	.	.	4
COc1cc(C(=O)NCC(=O)Nc2c(C)cccc2C)ccc1OCC(=O)N1CCOCC1	.	4	.	.	2	-11
CC(C)=CCc1c2c(c(O)c3c(=O)c4c(oc13)-c1cc(O)c(O)cc1OC4C=C(C)C)C=CC(C)(C)O2 (centres undefined)	0	.	-6	93*	0	.
COCCCN1C(=O)C(CC(=O)NCC2CCCCC2)CC(C(=O)N(C)C)=C1C (centres undefined)	.	.	.	.	.	-5
COc1cc(Cc2cnc(N)nc2N)cc(OC)c1OC	0	6	-2	51*	4	-5
COc1ccccc1NS(=O)(=O)c1cccc(NC(=O)C2CC2)c1	2	21*	-4	.	-5	-2
O=C(Nc1ccccc1)c1cc(C2COCCN2C(=O)CCCc2ccccc2)on1 (centres undefined)	.	.	.	.	.	-6
O=C(O)/C=C/C(=O)N(CC1CCCO1)C1CC(=O)N(c2c(Cl)cccc2Cl)C1=O (centres undefined)	1	8	-3	-8	-1	9
C#CCn1c(=NC(=O)c2ccc(Br)s2)sc2cccc(OC)c21	0	-28	16*	-10	7	-1
O=C(CC1SC(=Nc2ccccc2)N(CCc2ccccn2)C1=O)Nc1ccc(F)cc1 (centres undefined)	7	2	-2	1	3	-1
COc1cccc(-c2coc3c(C)c4oc(=O)c(CCC(=O)O)c(C)c4cc23)c1	3	-3	14	51*	5	24
CC1(C)CC(=O)C(N=Nc2ccc(S(=O)(=O)N3CCOCC3)cc2)=C(O)C1	2	7	3	0	6	1
O=C(NCCc1ccccc1)c1ccc2c(=O)[nH]c3c(C(=O)NCC4CCCO4)sc(=S)n3c2c1 (centres undefined)	1	-3	5	44	0	-2
COc1cc(/C=C2\SC(=S)N(NC(=O)c3cccc(O)c3)C2=O)ccc1O	.	-91	.	1	.	2
CCOC(=O)c1ccc(NC(=S)N2CCN(C)CC2)cc1	0	-3	-1	0	8	-11
Oc1c(Cl)cc(Cl)c2cccnc12	.	2	.	87*	.	3
COc1ccc(O)c(C2=Nc3ccccc3N=C(c3cccs3)C2)c1	2	8	3	60*	-1	-1
CC(=O)c1ccc(N2C(=NC(=O)CCC3CCCC3)SC3CS(=O)(=O)CC32)cc1 (centres undefined)	1	-3	-5	-1	-1	-1
N/C(=N\c1nc2c(c(=O)[nH]1)CCC2)Nc1cccc(Cl)c1	0	4	2	5	1	8
SMILES	PP5 inh	IDE act	PP1 counter	SKKanGAS inh	IDE inh	Exocytosis inh
COc1ccc(C(O)c2ncc(-c3cccc(C(F)(F)F)c3)[nH]2)cc1F (centres undefined)	.	.	.	.	.	-3
COc1ccccc1C(C)NC(=O)CCNC(=O)c1ccc(Cl)cc1 (centres undefined)	.	-4	.	.	-2	-2
O=C(O)c1ccccc1N=Nc1ccc(O)cc1	-2	20*	0	3	-14	-3
Cc1cc(C)c2nc(-c3ccncc3)cc(C(=O)N3CCN(Cc4ccccc4Cl)CC3)c2c1	6	-1	7	74*	1	4
Cc1ccc(CNC(=O)c2ccc([N+](=O)[O-])o2)cc1	-3	1	-1	56*	-3	-1
CCOC(=O)c1c(CN(C)C)n(-c2ccc(C)cc2)c2cc(Br)c(O)cc12	6	3	1	100*	4	-1
CCn1c(=O)n(CC)c2cc(N3CCCC3)c(NC(=O)c3cccc(Cl)c3)cc21	0	7	1	6	-3	2
CC1CCN(C(=O)N2c3ccccc3Sc3ccccc32)CC1	0	-6	4	54*	-4	-1
CC1(C)CC(=O)C2=C(C1)N(c1ccc(F)cc1)C(=O)C2(O)C(F)(F)F (centres undefined)	2	-3	2	-10	2	0
Cc1cc(/C=C2\SC(=S)N(C)C2=O)c(C)n1-c1ccc(O)cc1	2	-20	-5	65*	15	9
COc1ccc(-n2c(C)cc(-c3csc(N)n3)c2C)cc1	1	4	17*	13	0	0
Cc1c(CN(C)C)c2c(n1C)C(=O)c1ccc(Br)cc1-2	3	-1	-3	46	4	0
CCC1=C([N+](=O)[O-])C(c2ccc3c(c2)OCO3)NC(=O)N1 (centres undefined)	2	4	-1	-2	3	-5
COc1c(N2CCN(C(=S)Nc3ccc(F)cc3)C(C)C2)c(F)cc2c(=O)c(C(=O)O)cn(C3CC3)c12 (centres undefined)	4	4	-2	115*	-1	1
CCOc1ccc(N=C(C)C2=C(O)c3ccccc3C2=O)cc1	-1	-11	-1	20	4	1
COc1ccccc1NC(=O)NCCCCc1ccccc1	1	0	-2	50*	0	-7
COc1ccc(NC(=O)CSCC(=O)N(C)Cc2ccc3c(c2)OCCO3)cc1	2	1	-4	.	-1	8
COc1ccc(CCNC(=O)/C(C#N)=C2\N=C(NC(=O)c3ccco3)c3ccccc32)cc1	-2	.	-3	5	4	84*
CCOc1ccc(C(=O)Nc2ccc(N3CCCC3)cc2)cc1	1	-2	8	-3	2	-3
C[C@H]1[C@H](C)CC[C@]2(C(=O)O)CC[C@]3(C)C(=CC[C@@H]4[C@@]5(C)C[C@@H](O)[C@H](O)C(C)(C)[C@@H]5CC[C@]43C)[C@H]12	-4	-3	-3	103*	-3	3
Cc1ccc(O)c(C(=O)CC(=O)c2cccc(F)c2)c1	2	2	2	81*	2	-11
Cc1cc(C)c[n+](C2=C([O-])c3ccccc3C(=O)/C2=N\S(=O)(=O)c2cccs2)c1	0	7	-2	?	0	15
CCOC1=CC2=C(C(=O)C(Cl)=CC2=O)[C@@H]2CN(S(=O)(=O)c3ccc(C)cc3)[C@@H](c3ccccc3)[C@H]12	.	.	.	.	.	98*
Oc1ccccc1N=Nc1nc(-c2ccccc2)c(-c2ccccc2)[nH]1	7	13	17*	114*	-4	0
CCCCCCCC(=O)NNC(=O)c1c(O)c2ccccc2n(CC)c1=O	0	2	-11	99*	1	-1
COc1ccc(C2C/C(=N\O)C(C)(C)O2)cc1 (centres undefined)	-1	0	17*	1	1	-3
Cc1ccc(Oc2nc3ccccn3c(=O)c2/C=C(\C#N)C(=O)NC2CCS(=O)(=O)C2)c(C)c1 (centres undefined)	1	1	1	-2	0	79*
